Results: PubChem BioAssay
Calls of active or inactive are those of the source.

Tests used:
[1] = biological target: Albumin (Bos taurus) (UniProt P02769); assay: compounds binding labelled BSA control protein – biochemical, small-molecule microarray, Alexa647 label, 635/667 nm fluorescence, artefact control for SMM control protein annotation, profiling panel (AID 1118); conditions: BSA-A647 binding, fluorescence 635 nm, higher = more signal;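 also: score merges 667 nm emission intensity and signal-to-noise per printed compound spot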
Chain of Albumin (Bos taurus) (P02769 whole entry, looked up): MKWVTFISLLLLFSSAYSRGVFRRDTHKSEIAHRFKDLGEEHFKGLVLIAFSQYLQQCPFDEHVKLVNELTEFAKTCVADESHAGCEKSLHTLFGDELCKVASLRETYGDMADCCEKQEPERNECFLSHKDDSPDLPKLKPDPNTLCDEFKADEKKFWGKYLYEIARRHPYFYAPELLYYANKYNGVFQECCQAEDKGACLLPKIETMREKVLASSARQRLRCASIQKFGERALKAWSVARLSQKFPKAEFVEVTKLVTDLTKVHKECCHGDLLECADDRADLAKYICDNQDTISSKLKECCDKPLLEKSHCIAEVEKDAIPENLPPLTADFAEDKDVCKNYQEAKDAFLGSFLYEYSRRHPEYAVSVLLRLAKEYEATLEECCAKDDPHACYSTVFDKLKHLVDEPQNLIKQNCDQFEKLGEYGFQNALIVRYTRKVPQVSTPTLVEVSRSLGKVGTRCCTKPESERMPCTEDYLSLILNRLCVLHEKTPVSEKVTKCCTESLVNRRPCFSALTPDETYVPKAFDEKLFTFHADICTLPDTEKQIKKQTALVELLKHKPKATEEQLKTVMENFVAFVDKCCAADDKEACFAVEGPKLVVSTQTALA

[2] = probe aXIP binding to arrayed compounds – biochemical, NeuroSMM set, 635/667 nm fluorescence, primary screen (AID 1119); conditions: small-molecule microarray, higher = more signal, called active from +8 up or from −8 down;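 also: probe is the protein aXip251-270 applied at 1 µg/mL to compound-printed slides; binding of probe to printed compounds measured as 667 nm fluorescence plus signal to noise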
[3] = probe aNOTCH3 binding on compound microarray – biochemical, small-molecule microarray, 635/667 nm fluorescence, primary screen (AID 1120); conditions: higher = more signal;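 also: probe is a biotin-tagged antibody raised against NOTCH3 rather than NOTCH3 protein; score merges spot fluorescence near 667 nm with spot signal to noise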
[4] = probe aNOTCH2 binding on compound microarray – biochemical, small-molecule microarray, 635/667 nm fluorescence, primary screen (AID 1121); conditions: higher = more signal;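 also: score merges feature fluorescence read at 667 nm with its signal to noise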
[5] = biological target: Carbonic anhydrase 2 (Homo sapiens) (UniProt P00918); assay: compounds binding carbonic anhydrase 2 – biochemical, small-molecule microarray, Alexa647-labelled CAII, profiling panel (AID 1122); conditions: CAII-A647 binding fluorescence, higher = more signal
[6] = COS7 lysate on small-molecule microarray, probe aHis, 635 nm (AID 1123); conditions: COS7 cell lysate, fluorescence, higher = more signal;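 also: z-score combines 667nm fluorescence intensity with signal-to-noise per printed compound spot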
[7] = probe aLAP1 signal on lysate-treated microarray – cell lysate, small-molecule microarray, COS7 lysate, primary screen (AID 1124); conditions: probe aLAP1, fluorescence, higher = more signal;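 also: lysate comes from COS7 cells expressing LAP1 and is applied at 0.3 µg/mL; score merges spot fluorescence near 667 nm with signal-to-noise over triplicate slides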
[8] = tested on: Sam68 (KHDRBS1); assay: compounds binding KHDRBS1 protein – biochemical, small-molecule microarray, 635 nm fluorescence, primary screen (AID 1125); conditions: higher = more signal;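 also: score merges 667 nm channel intensity with signal to noise over triplicate slides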
[9] = tested on: Chordin-like protein 2 (CHRDL2); assay: compounds binding chordin-like 2 – biochemical, small-molecule microarray, 635 nm fluorescence, primary screen (AID 1126); conditions: fluorescence 635 nm, higher = more signal;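 also: printed compound slides probed with Chrdl2 protein at 4 µg/mL for 1 h at 4 C; score merges 667 nm emission intensity with signal to noise over three replicate slides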
[10] = biological target: Concanavalin-A (Canavalia ensiformis) (UniProt P02866); assay: compounds binding concanavalin A lectin – biochemical, small-molecule microarray, Alexa647 label, 635 nm, artefact control for SMM control protein annotation, primary screen (AID 1127); conditions: ConA-A647 binding fluorescence, higher = more signal;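 also: z combines 667 nm emission intensity with signal-to-noise across three replicate slides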
Chain of Concanavalin-A (Canavalia ensiformis) (P02866 whole entry, looked up): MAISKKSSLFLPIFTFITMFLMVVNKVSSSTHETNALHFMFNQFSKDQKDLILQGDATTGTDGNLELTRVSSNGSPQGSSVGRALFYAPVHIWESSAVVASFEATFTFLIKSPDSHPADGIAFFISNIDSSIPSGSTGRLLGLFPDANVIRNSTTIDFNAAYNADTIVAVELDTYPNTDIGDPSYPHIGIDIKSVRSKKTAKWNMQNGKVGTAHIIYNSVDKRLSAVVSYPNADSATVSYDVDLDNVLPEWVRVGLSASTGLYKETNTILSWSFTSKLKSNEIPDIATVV

[11] = compounds binding Alexa647 anti-His antibody – biochemical, small-molecule microarray, 635 nm fluorescence, artefact control for SMM control protein annotation, primary screen (AID 1128); conditions: higher = more signal;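 also: score merges feature fluorescence with signal-to-noise for each printed compound spot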
[12] = tested on: Human papillomavirus type 1a E7 protein (residues 1-88); assay: HPV1a E7 small-molecule binders, primary screen, biochemical, small-molecule microarray, residues 1-88, 635 nm (AID 1129); conditions: small-molecule microarray binding, fluorescence 635 nm; higher = more signal
[13] = biological target: Focal adhesion kinase 1 (Homo sapiens) (UniProt Q05397); assay: PTK2 protein binding on printed compound slides – biochemical, small-molecule microarray, 635/667 nm fluorescence, BSA, DTT, primary screen (AID 1130); conditions: 635 nm fluorescence, higher = more signal;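 also: composite of spot emission at 667 nm and signal to noise over triplicate slides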
Chain of Focal adhesion kinase 1 (Homo sapiens) (Q05397 whole entry, looked up): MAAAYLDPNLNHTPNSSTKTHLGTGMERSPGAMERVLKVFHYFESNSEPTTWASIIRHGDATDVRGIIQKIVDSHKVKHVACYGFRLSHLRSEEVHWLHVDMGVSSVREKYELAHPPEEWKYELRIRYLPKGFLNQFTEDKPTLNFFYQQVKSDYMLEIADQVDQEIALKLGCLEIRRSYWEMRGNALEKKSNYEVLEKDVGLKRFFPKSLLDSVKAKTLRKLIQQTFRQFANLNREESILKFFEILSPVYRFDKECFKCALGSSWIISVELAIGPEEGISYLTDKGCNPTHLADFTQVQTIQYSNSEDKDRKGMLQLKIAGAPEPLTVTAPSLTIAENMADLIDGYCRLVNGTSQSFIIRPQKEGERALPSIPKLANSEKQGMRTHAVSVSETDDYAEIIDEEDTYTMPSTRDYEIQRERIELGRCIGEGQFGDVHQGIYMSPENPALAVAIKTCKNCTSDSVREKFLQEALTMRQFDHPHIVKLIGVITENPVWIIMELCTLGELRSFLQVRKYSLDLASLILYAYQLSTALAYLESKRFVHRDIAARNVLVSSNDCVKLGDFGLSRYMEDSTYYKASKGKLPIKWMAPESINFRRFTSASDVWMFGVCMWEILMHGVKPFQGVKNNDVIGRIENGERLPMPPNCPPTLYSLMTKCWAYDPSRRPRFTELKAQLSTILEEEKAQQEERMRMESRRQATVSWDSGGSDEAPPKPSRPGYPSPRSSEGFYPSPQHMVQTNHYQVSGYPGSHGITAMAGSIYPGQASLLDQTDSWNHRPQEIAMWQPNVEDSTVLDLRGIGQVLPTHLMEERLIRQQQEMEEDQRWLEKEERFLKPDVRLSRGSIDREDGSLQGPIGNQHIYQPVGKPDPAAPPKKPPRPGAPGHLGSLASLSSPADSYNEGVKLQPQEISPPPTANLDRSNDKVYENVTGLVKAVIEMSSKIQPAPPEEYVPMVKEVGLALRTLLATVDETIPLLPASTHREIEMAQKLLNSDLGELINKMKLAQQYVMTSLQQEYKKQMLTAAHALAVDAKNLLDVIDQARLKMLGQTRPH

[14] = tested on: Fibrinogen (Alexa647-labelled); assay: Alexa647-fibrinogen binding to printed small molecules – biochemical, small-molecule microarray, 635/667 nm fluorescence, artefact control for SMM control-protein annotation, profiling panel (AID 1131); conditions: fibrinogen-A647 binding fluorescence, higher = more signal;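 also: z-score merges 667 nm fluorescence with per-spot signal-to-noise over triplicate slides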
[15] = biological target: Follistatin (Homo sapiens) (UniProt P19883); assay: FST protein binding to printed compounds – biochemical, small-molecule microarray, 635/667 nm fluorescence, primary screen (AID 1132); conditions: 635 nm fluorescence, higher = more signal
Chain of Follistatin (Homo sapiens) (P19883 whole entry, looked up): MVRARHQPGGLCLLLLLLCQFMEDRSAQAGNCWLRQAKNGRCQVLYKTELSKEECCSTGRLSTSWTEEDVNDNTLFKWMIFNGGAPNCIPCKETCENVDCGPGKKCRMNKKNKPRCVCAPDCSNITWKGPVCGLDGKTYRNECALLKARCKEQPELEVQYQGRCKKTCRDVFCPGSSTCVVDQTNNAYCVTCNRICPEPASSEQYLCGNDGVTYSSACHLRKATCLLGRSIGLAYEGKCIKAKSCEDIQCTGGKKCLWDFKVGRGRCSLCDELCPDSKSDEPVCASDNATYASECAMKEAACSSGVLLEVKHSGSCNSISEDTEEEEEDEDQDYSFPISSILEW

[16] = biological target: Fibroblast growth factor 2 (Homo sapiens) (UniProt P09038); assay: basic fibroblast growth factor binding to printed compounds – biochemical, small-molecule microarray, 635/667 nm fluorescence, primary screen (AID 1133); conditions: FGF2, fluorescence 635/667, higher = more signal
Chain of Fibroblast growth factor 2 (Homo sapiens) (P09038 whole entry, looked up): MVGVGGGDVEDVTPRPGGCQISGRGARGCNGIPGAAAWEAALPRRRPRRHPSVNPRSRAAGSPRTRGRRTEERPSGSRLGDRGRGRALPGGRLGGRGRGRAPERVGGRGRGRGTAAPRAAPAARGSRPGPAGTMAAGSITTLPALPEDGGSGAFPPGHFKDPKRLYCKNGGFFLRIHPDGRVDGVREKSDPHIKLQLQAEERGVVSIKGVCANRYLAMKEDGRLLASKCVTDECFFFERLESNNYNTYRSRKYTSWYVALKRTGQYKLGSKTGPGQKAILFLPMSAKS

[17] = JC-1 mitochondrial potential readout, lung cancer cells – cell-based, A549, JC-1 fluorescence, basal, 24 h, 100 nL, profiling panel (AID 1138); conditions: higher = more signal;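 also: A549 lung adenocarcinoma cells under basal conditions with no added stimulus; test concentration not given here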
[18] = tested on: Lefty1; assay: Lefty1 protein binding to printed compounds – biochemical, small-molecule microarray, 635/667 nm fluorescence, primary screen (AID 1139); conditions: fluorescence 635/667, higher = more signal
[19] = tested on: wheat germ agglutinin (Triticum aestivum), Alexa647-labelled; assay: Alexa647-WGA lectin binding to printed small molecules – biochemical, small-molecule microarray, 635/667 nm fluorescence, artefact control for SMM control-protein annotation, profiling panel (AID 1140); conditions: WGA-A647 binding, 635 nm fluorescence, higher = more signal;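 also: score merges 667 nm feature emission with signal to noise over triplicate slides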
[20] = biological target: Luciferin 4-monooxygenase (Photinus pyralis) (UniProt P08659); assay: inhibition of purified Photinus pyralis luciferase – biochemical, luminescence, purified enzyme, 2006 set, primary screen (AID 1141); conditions: purified firefly luciferase, SteadyGlo luminescence, 30 min; higher = more signal, called active from +8 up or from −8 down;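 also: cell-free assay with purified firefly luciferase at 100 ng per well in PBS; test concentration not given here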
Chain of Luciferin 4-monooxygenase (Photinus pyralis) (P08659 whole entry, looked up): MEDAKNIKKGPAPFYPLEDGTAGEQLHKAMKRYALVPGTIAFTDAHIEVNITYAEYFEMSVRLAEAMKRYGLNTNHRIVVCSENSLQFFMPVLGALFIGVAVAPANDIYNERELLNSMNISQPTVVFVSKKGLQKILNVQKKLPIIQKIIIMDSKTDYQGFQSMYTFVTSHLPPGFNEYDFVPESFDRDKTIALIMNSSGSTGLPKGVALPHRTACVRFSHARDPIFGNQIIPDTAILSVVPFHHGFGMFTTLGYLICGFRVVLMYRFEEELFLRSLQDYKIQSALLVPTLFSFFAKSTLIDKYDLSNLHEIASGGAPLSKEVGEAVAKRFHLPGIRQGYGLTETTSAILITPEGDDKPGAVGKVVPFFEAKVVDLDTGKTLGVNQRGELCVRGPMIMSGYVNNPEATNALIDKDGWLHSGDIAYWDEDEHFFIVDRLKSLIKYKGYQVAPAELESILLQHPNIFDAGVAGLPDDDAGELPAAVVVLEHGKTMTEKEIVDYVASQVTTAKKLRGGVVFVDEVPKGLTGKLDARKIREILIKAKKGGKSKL

Row | SMILES | composite z-score [1] | composite Z-score [2] | composite z-score [3] | composite z-score [4] | composite z-score [5] | composite z-score [6] | composite z-score [7] | composite z-score [8] | composite z-score [9] | composite z-score [10] | composite z-score [11] | composite z-score [12] | composite z-score [13] | composite z-score [14] | composite z-score [15] | composite z-score [16] | z-score [17] | composite z-score [18] | composite z-score [19] | z-score [20]
1 | CCC(CC)C(O)C1C=CC2C(=O)N(c3ccccc3)C(=O)C2N1Nc1ccccc1 (stereo not given) | 0.803 | 0.62 (inactive) | 0.708 | 0.272 | 0.491 | 2.44 | 0.383 | 1.31 | 0.0429 | 1.16 | 1.51 | 1.25 | 0.633 | 1 | 1.06 | 0.514 | -0.117 | 0.858 | 1.03 | -1.9 (inactive)
2 | CCN(CC)c1ccc(N2CC=CC34O[C@@H]5C=CCOC(=O)[C@@H]5[C@H]3C(=O)N(CCCCCCO)[C@@H]4C2=O)cc1 (stereo not given in full) | 0.99 | 0.451 (inactive) | -0.126 | -0.174 | 0.909 | 0.922 | 0.751 | 0.0127 | -1.5 | -0.214 | 0.449 | -0.202 | -0.148 | -1.57 | -0.0283 | -0.666 | 0.262 | 0.436 | -0.0009 | -3.88 (inactive)
3 | CC(=O)NCCCC[C@@H]1NC(=O)[C@H]2C[C@@H](C(=O)O)[C@@H](c3ccc(O)cc3)N2C1=O | -0.0314 | 0.297 (inactive) | 0.22 | -0.0798 | 0.411 | 1.14 | 0.177 | 1.29 | 1.36 | 1.1 | 2.26 | 1.21 | 0.626 | 0.584 | 1.32 | 1.67 | -0.738 | 1.45 | 0.478 | -3.39 (inactive)
4 | O=C1C[C@@](C(=O)NCc2ccccc2)(c2ccc([N+](=O)[O-])cc2)[C@@H](c2ccc(CO)cc2)N1CC12CC3CC(CC(C3)C1)C2 | -0.0057 | -0.36 (inactive) | -0.128 | -0.14 | 0.479 | 1.37 | 2.12 | 1.31 | 0.119 | 0.89 | 0.729 | 1.19 | 1.42 | -0.151 | 1.33 | 1.46 | 1.44 | 0.943 | 0.162 | -0.756 (inactive)
5 | COC(=O)[C@@]1(Cc2ccc(F)cc2)[C@H]2c3cc(C(=O)N(C)C)n(Cc4ccc(C)o4)c3C[C@H]2CN1C(=O)c1ccccc1 | -0.373 | 0.444 (inactive) | 1.6 | 0.992 | 0.458 | 3.29 | 1.13 | 0.47 | -0.852 | -1.67 | 1.17 | 0.761 | -0.42 | -1.92 | -1.96 | -1.4 | 0.546 | -1.2 | 0.319 | 0.483 (inactive)
